The source of these data is PubChem BioAssay (EPA / NIEHS).

SMILES strings stand for the structures. The source made the active and inactive calls. The calls were made as follows: active = hit-call score of the fitted dose curve at least 0.9, where 1 is the maximum; inactive = score below 0.9.

The assay is described as follows: ATG_PBREM_CIS: Attagene CIS-FACTORIAL HepG2 Assay for human Phenobarbital-responsive Enhancer Module (PBREM) (AID 2282955). The following applies: HepG2 PBREM cis-reporter, Attagene multiplexed transcription; actives raise or lower the signal. The procedure: ATG_CIS is a cell-based, multiplexed-readout assay that uses HepG2, a human liver cell line, with measurements taken at 24 hours after chemical dosing in a 24-well plate.ATG_PBREM_CIS is one of 52 assay component(s) measured or calculated from the ATG_CIS assay. It is designed to make measurements of mRNA induction, a form of inducible reporter, as detected with fluorescence intensity signals by Reverse transcription polymerase chain reaction (RT-PCR) and Capillary electrophoresis technology.Data from the assay component ATG_PBREM_CIS was analyzed into 1 assay endpoint. This assay endpoint, ATG_PBREM_CIS, was analyzed with bidirectional fitting relative to DMSO as the negative control and baseline of activity. Using a type of inducible reporter, measures of mRNA for gain or loss-of-signal activity can be used to understand the reporter gene at the transcription factor-level as they relate to the gene NR1I3. Furthermore, this assay endpoint can be referred to as a primary readout, because this assay has produced multiple assay endpoints where this one serves a reporter gene function. To generalize the intended target to other relatable targets, this assay endpoint is annotated to the nuclear receptor intended target family, where the subfamily is non-steroidal.
Human liver HepG2 cells are transiently transfected with multiple reporter transcription units (MRTUs) in 6-well plates using FuGene 6 reagent (Roche; 3 ml FuGene/1 mg DNA). The MRTU constructs are regulated by a cis-regulating element (promoter). […] A major difference between the CIS and TRANS system is that in CIS activities of endogenous TFs are measured, whereas the TRANS assay evaluates changes in activities of exogenous, chimeric NR-Gal4 proteins. […] At the end of 24 hour incubation, total RNA was isolated using TriZol reagent (Invitrogen). The isolated RNA is then reverse-transcribed using oligo(dT) primer and Mo-MLV reverse transcriptase (Invitrogen) with DNAse I (Ambion) treatment for 30 min. The one-tenth of the produced cDNA was amplified by PCR using Taq DNA polymerase (Invitrogen) and two reporter sequence-specific primers. The PCR products were fluorescently labeled by primer extension with 6-arboxyfluorescein (6-FAM) 5'-labeled reporter sequence-specific primer (2 min at 95 C, 20 s at 68 C and 10 min at 72 C) and these products were digested with 5U of HpaI (New England Biolabs) for 2h at 37 C. The fragments were purified using Qiaquick PCR columns (Qiagen), analyzed on an ABI 3130xL genetic analyzer (Applied Biosystems) with peak positions identified by using a set of X-rhodamine (ROX)-labeled MapMarker1000 molecular weight standards (BioVentures). The raw capillary electrophoresis data was processed using Attagraph software (Attagene).
Turning to `C=CC(C)C#N` (stereo not given), the outcome was inactive.

As to `CC(C)CC(C)CC(O)CC(C)C` (stereo not given), the outcome was inactive.

With `CCCSc1ccc2nc(NC(=O)OC)[nH]c2c1`, the outcome was inactive.

Consider `CN(C)CCOC(C)(c1ccccc1)c1ccccn1` (stereo not given), for which the outcome was inactive.

For the compound `C=Cc1ccncc1`, the result was inactive.

In the case of `C=CC(=O)OCCCC`, the outcome was inactive.

Regarding `CCc1cc(Cc2cc(CC)cc(C(C)(C)C)c2O)c(O)c(C(C)(C)C)c1`, the result was inactive.

`COc1ccc(CCO)cc1`: the result was inactive.

Turning to `C=CCN(CC=C)CC=C`, the result was inactive.

For the compound `C=C(C)C(=O)OCCOCCOCCOCCOC(=O)C(=C)C`, the result was inactive.

In the case of `Cc1ccc(C)o1`, the outcome was inactive.

`Cc1occc(=O)c1OC(=O)C(C)C`: the result was inactive.

For `CCOC(=O)[C@@H](C)Oc1ccc(Oc2nc3ccc(Cl)cc3o2)cc1`, the result was inactive.

Consider `CC(=O)O[C@H]1C[C@@H]2CC[C@@]1(C)C2(C)C`, for which the result was inactive.

With `CCOC(=O)c1ccc(N)cc1`, the outcome was inactive.

Take `COc1cccc(OC)c1O`: the result was inactive.

For the compound `CC1(C)O[C@@H]2[C@@H](CO[C@@]3(COS(N)(=O)=O)OC(C)(C)O[C@@H]23)O1`, the result was inactive.

Take `[O-]n1ccccc1=S.[O-]n1ccccc1=S.[Zn+2]`: the result was inactive.

Turning to `COC(=O)c1ccc(OC)cc1`, the result was inactive.

As for `O=C(O)COCC(=O)O`, the result was inactive.

`C[N+](C)(C)CCCCCC[N+](C)(C)C`: the result was inactive.

Take `NC1CCCCC1N` (stereo not given): the result was inactive.

Take `CCOC(=O)C(C#N)=C(c1ccccc1)c1ccccc1`: the concentration at half-maximal activity (AC50) (usually the midpoint of the concentration-response curve, whichever way the signal moves) is 2.07 µM (active).

As for `C#CC(C)(O)CC(C)C` (stereo not given), the outcome was inactive.

For the compound `COCCOC(=O)c1ccccc1C(=O)OCCOC`, the outcome was inactive.

Turning to `C[C@H]1C[C@@H](O)CC(C)(C)C1`, the result was inactive.

In the case of `O=c1[nH]c(=O)c2cn[nH]c2[nH]1`, the outcome was inactive.

For `CC=CC=CCOC(=O)C(C)C`, the outcome was inactive.

Take `c1ccc(Oc2ccccc2)cc1`: the outcome was inactive.

As for `N[C@@H](Cc1cc(I)c(Oc2cc(I)c(O)c(I)c2)c(I)c1)C(=O)O`, the AC50 is 11.2 µM (active).

Take `CCN(CCN)c1cccc(C)c1`: the result was inactive.

Regarding `CC(C)=CCCC(C)CC(=O)O` (stereo not given), the result was inactive.

For the compound `CCCCC1CCC(O)CC1` (stereo not given), the outcome was inactive.

In the case of `CCc1ccc(O)c(OC)c1`, the result was inactive.

For `COc1cc(CCC(C)=O)ccc1O`, the result was inactive.

In the case of `CCCCC(CC)(CO)CO`, the result was inactive.

For the compound `CCCCCCCCc1ccc(S(=O)(=O)O)cc1`, the half-maximal activity concentration (AC50) is 99.5 µM (active).

On to `CCCOC(=O)c1c(Cl)c(Cl)c(Cl)c(Cl)c1C(=O)OCCC`, for which the outcome was inactive.

Turning to `CCCCN(CCCC)C(=O)N(CCCC)CCCC`, the AC50 is 58.9 µM (active).

As for `CC(C)C(OC(=O)c1ccccc1)C(C)(C)COC(=O)c1ccccc1` (stereo not given), the result was inactive.
